Screening results deposited in PubChem BioAssay by several laboratories.
MRP reversal: reversal of MRP1-mediated doxorubicin resistance, primary screen, H69AR cells, doxorubicin co-treatment; AID 602, 2007; hit rate 0.04% among 85,000; H69AR cells + 2 uM doxorubicin, CellTiter-Glo, 72 h; differential viability (reversal), % at 10 µM;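 active = viability drop by adding the cancer drug above about 55%, with treated viability meeting a 40% cutoff, limit read from the data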;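 note: larger differential means the compound sensitizes cells more to doxorubicin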
CYP2C9 activ: human CYP2C9 activators, primary screen, biochemical, luminescence | activation factor at 5 µM | AID 1024, 2008 | recombinant CYP2C9, luciferin-H conversion; active compounds read high; factor 1 = untreated enzyme, 0 = blocked | Cytochrome P450 2C9 (Homo sapiens), P11712 | hit rate 1.4% among 96,000;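 active = activation factor of 2 or more for CYP2C9 at a 5 µM dose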
MRP-1 activ: H69AR viability gain despite doxorubicin, primary screen, MRP-1 activator project, H69AR cells, CellTiter-Glo. viability rescue. viability increase, % at 10 µM. hit rate 0.61% among 140,000;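 active = viability gain under doxorubicin at or above a set limit, the compound median plus 3 SD, cut at about 4.7% in these data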;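 note: MRP-1 overexpressing cells given doxorubicin 25 µM after compound pretreatment; 18-22 h compound pretreatment then 72 h with doxorubicin before readout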
CYP2C9 inh: blockers of cytochrome P450 2C9 activity – biochemical, luminescence, ADME assay, primary screen. P11712. CYP2C9 Supersomes, luciferin-H conversion. inhibition, % at 5 µM. hit rate 20% among 96,000;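 active = blocking of liver enzyme CYP2C9 beyond about 50% at 5 µM, limit read from the data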
CYP2C19 inh: blockers of cytochrome P450 2C19 activity – biochemical, luminescence, ADME assay, primary screen; P33261; CYP2C19 Supersomes, luciferin-H EGE luminescence, 30 min; inhibition, % at 5 µM; hit rate 21% among 96,000;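 active = CYP2C19 inhibition above a set limit at 5 µM in the primary screen, cut at about 50% in these data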
Target sequence (P33261 whole entry, looked up): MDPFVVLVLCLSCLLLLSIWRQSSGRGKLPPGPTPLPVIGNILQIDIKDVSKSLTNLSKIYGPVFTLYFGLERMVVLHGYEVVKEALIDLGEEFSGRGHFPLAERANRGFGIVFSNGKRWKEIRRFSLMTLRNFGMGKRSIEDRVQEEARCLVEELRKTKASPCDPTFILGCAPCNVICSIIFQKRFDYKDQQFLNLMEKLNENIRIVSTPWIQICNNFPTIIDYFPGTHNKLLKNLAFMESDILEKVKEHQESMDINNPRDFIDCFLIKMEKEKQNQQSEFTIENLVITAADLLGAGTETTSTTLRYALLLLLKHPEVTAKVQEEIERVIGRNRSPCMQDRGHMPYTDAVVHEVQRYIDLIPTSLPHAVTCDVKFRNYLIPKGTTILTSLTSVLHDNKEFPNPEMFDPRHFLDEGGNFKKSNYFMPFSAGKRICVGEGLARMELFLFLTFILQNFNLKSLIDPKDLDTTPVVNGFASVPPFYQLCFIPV
CYP2C19 activ: human CYP2C19 activators, primary screen, biochemical, luminescence; Cytochrome P450 2C19 (Homo sapiens), P33261; recombinant CYP2C19, luciferin-H EGE luminescence; active compounds read high; 0 = fully inhibited enzyme, 1 = untreated enzyme; activation factor at 5 µM; 96,000 tested, under 10 active;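 active = activation factor of at least 2 at 5 µM in the primary screen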
Each line names hits and unclear results; the compound was inactive in the other large screens. A selection: hits, their analogues and other compounds. The true share with any hit is near 21%.

COc1ccc(NC(=O)CN2C(=O)c3cccc4cccc2c34)cc1OC	none
O=S(=O)(Nc1ccc2oc(-c3ccccc3)nc2c1)c1ccccc1	CYP2C9 inh 94, CYP2C19 inh 93
CC(=O)c1ccc(NC(=O)Nc2ccccc2)cc1	CYP2C9 inh 63, CYP2C19 inh 50
COc1ccc(S(=O)(=O)Nc2ccc(S(=O)(=O)N3CCCC3)cc2)cc1	CYP2C9 inh 89, CYP2C19 inh 54
O=C(NC(=S)NCC1CCCO1)c1ccccc1Br (stereo unspecified)	none (no result: MRP reversal, CYP2C9 activ, CYP2C9 inh, CYP2C19 inh, CYP2C19 activ)
COc1ccc(S(=O)(=O)CCC(=O)NCCc2ccc(C)cc2)cc1	CYP2C9 inh 75.1, CYP2C19 inh 57.0
Cn1c(-n2c(CCN3C(=O)c4ccccc4C3=O)nc3ccccc3c2=O)nc2ccccc21	CYP2C9 inh 92, CYP2C19 inh 87 (no result: MRP-1 activ)
COc1ccc(S(=O)(=O)NCc2ccc(C)cc2)cc1	CYP2C19 inh 99.1
CCOCCCn1c(SCC(=O)NC(C)C)nc2ccccc2c1=O	none
N#Cc1c2c(c(Nc3ccc(O)cc3)n3c1nc1ccccc13)CCC2	none (no result: MRP reversal, CYP2C9 activ, CYP2C9 inh, CYP2C19 inh, CYP2C19 activ)
Clc1cc(Br)ccc1OCCn1ccnc1	CYP2C9 inh 93.2, CYP2C19 inh 95.9
CCc1c(C)sc(NC(=O)OC)c1C(N)=O	none (no result: MRP reversal)
O=C(NNS(=O)(=O)c1ccc2ccccc2c1)c1cccnc1	none (no result: MRP reversal, CYP2C9 activ, CYP2C9 inh, CYP2C19 inh, CYP2C19 activ)
CCOC(=O)c1c(C)[nH]c(C(=O)COC(=O)C2CC(=O)N(Cc3ccccc3)C2)c1C (stereo unspecified)	none
CCOC(=O)C1=C(N)Oc2cc(O)ccc2C1c1cccnc1 (stereo unspecified)	CYP2C9 inh 90, CYP2C19 inh 89
COC(=O)c1c(NC(=O)CN2C(=O)NC3(CCc4ccccc4C3)C2=O)sc2c1CCCCC2 (stereo unspecified)	none (no result: MRP reversal, CYP2C9 activ, CYP2C9 inh, CYP2C19 inh, CYP2C19 activ)
COc1ccc(/C=C(/C(=O)NCc2ccccc2)c2ccccc2)cc1	none (no result: MRP reversal, CYP2C9 activ, CYP2C9 inh, CYP2C19 inh, CYP2C19 activ)
O=C(Cc1ccc(-n2cccc2)cc1)N1CCc2ccccc21	CYP2C19 inh 58.6
Cc1ccc(OCc2cn3cccnc3n2)cc1	none (no result: MRP reversal, CYP2C9 activ, CYP2C9 inh, CYP2C19 inh, CYP2C19 activ)
COc1ccc(C2CC(c3ccco3)n3ncnc3N2)cc1 (stereo unspecified)	none (no result: CYP2C9 activ, CYP2C9 inh, CYP2C19 inh, CYP2C19 activ)
Fc1ccccc1CSc1nnnn1-c1ccc2c(c1)OCO2	CYP2C19 inh 92
CCOCCCNC(=O)c1ccc2c(c1)OCO2	none
Cn1c(=O)cc(SCC(=O)N2CCN(Cc3ccc4c(c3)OCO4)CC2)c2ccccc21	CYP2C9 inh 52
O=C(c1cccn2c(=O)c3cc(Br)ccc3nc12)N1CCN(c2ccccn2)CC1	CYP2C9 inh 59.1
O=C(NCc1ccc(OC(F)(F)F)cc1)C1CC(c2c(Cl)cccc2Cl)=NO1 (stereo unspecified)	CYP2C19 inh 87 (no result: MRP reversal)
COc1ccc(N(CC(=O)NC(C)C)S(=O)(=O)c2ccc(NC(C)=O)cc2)cc1	CYP2C9 inh 93, CYP2C19 inh 88 (no result: MRP reversal)
O=C(O)CCN1C(=O)C(=C2CCCCCC2)SC1=S	none
COc1ccc(C2N(S(=O)(=O)c3ccccc3)CCN2S(=O)(=O)c2ccc(C)cc2)cc1 (stereo unspecified)	CYP2C9 inh 65, CYP2C19 inh 86
Cc1cc(C)n2nc(C(=O)Nc3cccnc3)nc2n1	none
O=C(Nc1ccc(Cl)c(Cl)c1)c1ccc(Cn2c(=O)[nH]c3ccsc3c2=O)cc1	none (no result: MRP reversal, CYP2C9 activ, CYP2C9 inh, CYP2C19 inh, CYP2C19 activ)
COc1ccc(-c2nnn(CC#N)n2)cc1OC	CYP2C9 inh 62, CYP2C19 inh 84
COC(=O)COc1ccc(S(=O)(=O)NCCC2=CCCCC2)cc1Cl	CYP2C19 inh 97
COc1ccc(Br)cc1S(=O)(=O)n1ccnc1C	CYP2C9 activ 2.4, CYP2C19 inh 99.1
CCOC(=O)C1=C(N)OC2=C(C(=O)CC(C)C2)C1c1cccnc1 (stereo unspecified)	none (no result: MRP reversal, CYP2C9 activ, CYP2C9 inh, CYP2C19 inh, CYP2C19 activ)
Cc1nc(NC(=O)C2CC2)sc1C(=O)N(C)C	none (no result: CYP2C9 activ, CYP2C9 inh, CYP2C19 inh, CYP2C19 activ)
CCN=C1SC(CC(=O)Nc2ccccc2OCC)C(=O)N1CC (stereo unspecified)	CYP2C19 inh 76
Cc1ccc(C)n1-c1ccc(-c2nnco2)cc1	none
